Screening results from PubChem BioAssay.
BH1578 lux ind – inducers of Vibrio cholerae quorum light production without autoinducers; activation, % at 18.7 µM; 0.16% of 350,000 active; V. cholerae BH1578 lux reporter, luminescence, 6 h; in the data active means activation mostly above about 9.7%, no sharp cut-off
FBA Mtb inh – Mtb fructose-bisphosphate aldolase inhibition; purified M. tuberculosis FBA, fluorescence read-out; AID 588726; 2.3% of 360,000 active; P9WQA3; inhibition, % at 1 µM; in the data active means inhibition above about 27%
Target sequence (P9WQA3 whole entry, looked up): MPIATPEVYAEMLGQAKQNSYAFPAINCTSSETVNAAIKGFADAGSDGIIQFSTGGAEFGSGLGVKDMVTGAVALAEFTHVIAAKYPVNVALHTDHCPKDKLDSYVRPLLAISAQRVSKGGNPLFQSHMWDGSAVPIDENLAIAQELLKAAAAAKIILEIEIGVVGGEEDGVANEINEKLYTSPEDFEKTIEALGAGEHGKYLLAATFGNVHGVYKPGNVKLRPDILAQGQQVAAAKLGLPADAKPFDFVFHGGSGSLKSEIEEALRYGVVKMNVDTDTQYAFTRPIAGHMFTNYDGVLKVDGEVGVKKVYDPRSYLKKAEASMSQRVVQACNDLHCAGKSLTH
GDH-TPI counter – GDH-TPI coupled enzyme inhibition counter-screen | GDH-TPI coupled enzyme counterscreen, NADH absorbance | 1.2% of 360,000 active | AID 588335 | inhibition, % at 4.8 µM
CCHF vOTU inh – blocks the CCHF virus ovarian tumor domain protease. CCHFV vOTU protease, Pep-AMC fluorescence. inhibition, % at 11.5 µM. 0.55% of 370,000 active
Large screens that a line does not name were inactive. A selection: hits, their analogues and other compounds. The true share with any hit is near 3.9%. Unless noted, no stated cut-off is given here; in the data, active means inhibition above about 30%; inactive means the rest.

CCCNS(=O)(=O)c1ccc(NC(=O)Cc2cccs2)cc1	none (no result: BH1578 lux ind)
Cc1c(CC(=O)N2C[C@H]3C[C@@H](C2)c2cccc(=O)n2C3)c(=O)oc2cc(O)c(Cl)cc12	GDH-TPI counter 31 (no result: FBA Mtb inh)
O=C(CCSc1nc(-c2ccco2)cc(C(F)(F)F)n1)NCC1CCCO1 (centres undefined)	GDH-TPI counter 33
Cc1cccn2cc(-c3c[nH]c4ccccc34)nc12	FBA Mtb inh 194.9
COc1cc2c[n+](C)c3c4ccccc4ccc3c2cc1OC	FBA Mtb inh 120.1 (no result: BH1578 lux ind)
C=CCNC(=O)c1c2c(nc3ccccc13)-c1ccccc1CC2	none
C/C(Nc1ccccc1C(F)(F)F)=C1/CCOC1=O	none
CCOC(=O)c1nn(-c2ccccc2)c(C#N)c1N	FBA Mtb inh active
Cc1cc(OCC(=O)NC(Cc2ccc(Cl)cc2)C(=O)O)c2c3c(c(=O)oc2c1)CCC3 (centres undefined)	FBA Mtb inh 72.3
CN(C)N=Nc1nc2c(c(=O)n(C)c(=O)n2C)n1C	GDH-TPI counter 34
COc1ccc(/C=C2/SC(=S)NC2=O)cc1OCc1ccccc1	none
O=C(CCN1C(=O)S/C(=C\c2cccs2)C1=O)Nc1nccs1	none
O=C(N/N=C1/CC2CCC1C2)c1cc2ccccc2cc1O (centres undefined)	none
COc1cc(/C=C2/SC(=O)NC2=O)ccc1OCc1ccccc1	GDH-TPI counter 43
O=C(N/N=C/c1ccc[nH]1)c1sc2ccccc2c1Cl	GDH-TPI counter 38
CCOC(=O)c1nc(Nc2ccc(C(=O)O)cc2)c2ccccc2n1	GDH-TPI counter 31.3
O=C(COC(=O)c1ccc(F)cc1F)Nc1ccc(Cl)cn1	none
CC(C)C(NC(=O)c1ccco1)C(=O)OCC(=O)N1CC(=O)Nc2ccccc21 (centres undefined)	none
CCOc1ccc(N2C(=O)CC(N(C)Cc3ccccc3)C2=O)cc1 (centres undefined)	none
CC(NC(=O)C1CCCO1)c1ccccc1 (centres undefined)	none
CCn1cc(C(=O)N(C)c2ccc(OC)cc2OC)c2cc(OC)c(OC)cc2c1=O	none
Cc1ccc(-c2c(C#N)c(N)n(-c3ccc(Cl)cc3)c(=O)c2C#N)cc1	GDH-TPI counter 31.2
COc1ccc(N2C(=O)CC(N3CCN(Cc4ccc5c(c4)OCO5)CC3)C2=O)cc1 (centres undefined)	none
COc1ccc(-c2ccc3oc(-c4ccc(OC)cc4)c(C#CC4(O)CCCCC4)c3c2)cc1	GDH-TPI counter 43.5
O=P(OCCCl)(OCCCl)OCCCl	none (no result: BH1578 lux ind, FBA Mtb inh, GDH-TPI counter)
Cc1ccc(Cn2c(=N)c(C(=O)NCc3ccco3)cc3c(=O)n4ccccc4nc32)cc1	FBA Mtb inh 51.6
Cc1[nH]c2ccccc2c1/C=N/NC(=S)NC(C)C	GDH-TPI counter 38
Nc1c(C(=O)NCCN2CCOCC2)c2nc3ccccc3nc2n1CCc1ccccc1F	FBA Mtb inh 124.3
O=C1N/C(=N/S(=O)(=O)Cc2ccccc2)S/C1=C/c1ccc2c(c1)OCO2	GDH-TPI counter 35.4
COc1ccc2c(CC(=O)NCC3CCC(C(=O)O)CC3)cc(=O)oc2c1 (centres undefined)	FBA Mtb inh 132.7
COc1ccc(OC)c(Cc2nnc(CCC(=O)NC3CCCCC3)o2)c1	none
O=C(CN1C(=O)S/C(=C\C=C\c2ccccc2)C1=O)Nc1ccc(O)cc1	GDH-TPI counter 33
CCOC(=O)CNC(=O)N(CCOC)CC1CCCN(C2Cc3ccccc3C2)C1 (centres undefined)	FBA Mtb inh active
Cc1oc2cc3oc(=O)c(CC(=O)NCCC(=O)O)c(C)c3cc2c1C	none
CN(C)CCCNc1oc(/C=C/c2ccccc2)nc1C#N	none
Cc1c(CCC(=O)N2C[C@H]3C[C@@H](C2)c2cccc(=O)n2C3)c(=O)oc2c(C)c(O)ccc12	FBA Mtb inh 191
COc1ccc(-c2nc3ccccc3s2)cc1O	GDH-TPI counter 36
Oc1c(Br)cc(/C=N/n2c(-c3ccccc3)n[nH]c2=S)cc1Br	GDH-TPI counter 31.0
Cc1cccc(-n2c3nc(=O)[nH]c(=O)c-3cc3c(C)nn(-c4ccccc4)c32)c1C	FBA Mtb inh active
CCC(C)[C@H](NC(=O)[C@H](CC(C)C)NC(=O)OC(C)(C)C)C(=O)N[C@@H](Cc1ccccc1)C(=O)OC (some centres undefined)	none (no result: BH1578 lux ind, FBA Mtb inh, GDH-TPI counter)
COC(=O)Cn1c2ccccc2c2nc(=O)cc(C)n21	none
Cc1cc(C(=O)NCc2cc(C(=O)O)oc2C)c(C)o1	BH1578 lux ind 16.7
CN(C)c1ncc(S(=O)(=O)c2ccccc2)c(N)n1	none
CCOC(=O)c1sc(=S)n(C)c1NC(=O)c1ccccc1	GDH-TPI counter 35.8
COc1ccc(/C=C2\SC(=S)N(CCC(=O)N3CCCCC3CCO)C2=O)cc1 (centres undefined)	none
CCCCn1c(/N=C/c2ccccc2NS(=O)(=O)c2ccc(C)cc2)nc2ccccc21	none
CCCN(C(=O)Cc1nc(N)n[nH]1)C1(C(=O)Nc2ccccc2C)CCCCC1	none
O=C(CSc1nnc(CNC(=O)c2cccs2)o1)Nc1cccc(F)c1	none
CC(C)c1ccc(S(=O)(=O)/N=C2\C=C(NS(=O)(=O)c3ccccc3)C(=O)c3ccccc32)cc1	CCHF vOTU inh 68
C=CCOc1cccc(/C=C\c2nc(O)c([N+](=O)[O-])c(=O)[nH]2)c1	none
COc1cc(-c2nnc(-c3ccco3)o2)ccc1OCc1ccccc1	FBA Mtb inh 120.6
CCOC(=O)c1cc2c(=O)n3ccccc3nc2n(Cc2ccccc2)c1=N	FBA Mtb inh 79.1
COc1ccccc1NC(=O)c1ccc(NC(=O)COC(=O)c2ccc(O)cc2)cc1	none
O=C(NCCCN1CCOCC1)c1cc2ccccc2cc1O	none
COc1ccc(NC(=O)C(=O)c2cn(CC(=O)N3CCOCC3)c3ccccc23)cc1OC	GDH-TPI counter 33
CCOC(=O)N1CCN(CC(=O)NC(=O)Nc2ccc3c(c2)OCCO3)CC1	none
O=C(O)CCC(=O)Nc1ccc(-c2nc3ccc(C(=O)c4ccccc4)cc3[nH]2)cc1	GDH-TPI counter 38
Cc1cccc(C)c1OCc1nnc(SCC(=O)Nc2nccs2)n1-c1ccccc1	none
COCCNc1nc(NCc2ccc(NC(C)=O)cc2)c2sc(-c3ccccc3)cc2n1	none
Oc1ccccc1-c1nnc2n1CCCCC2	none
CCOC(=O)C(/C=C(\C#N)C(=O)OCC)=C(/N)N1CCN(c2ccc(OC)cc2)CC1	GDH-TPI counter 57
O=[N+]([O-])c1cccc(/C=C/c2nc[nH]c2[N+](=O)[O-])c1	GDH-TPI counter 42.0
Cc1ccc(S(=O)(=O)CCC(=O)OCC(=O)NCc2ccccc2)cc1	none
O=C(Nc1nccs1)c1sc2cc(Cl)ccc2c1Cl	GDH-TPI counter 34
COc1ccc(-c2cc(=O)oc3cc(OCC(=O)NCC4CCC(C(=O)O)CC4)ccc23)cc1 (centres undefined)	GDH-TPI counter 33.3
O=C(OCc1nnc(-c2ccc(Cl)cc2)o1)c1ccc(O)cc1	none
COc1ccc(/C=C(/NC(=O)c2ccc(Br)o2)C(=O)Nc2cccc(C(=O)O)c2)cc1	GDH-TPI counter 34
Cn1c(-c2ccsc2)c(-c2cccs2)c2cc(-c3ccc4cc[nH]c4c3)ccc21	GDH-TPI counter 35
Cc1cc(=O)oc2cc(NC(=S)NCc3ccccn3)ccc12	none
COCc1nc(-c2ccc(-c3ccc(OC)cc3)nc2OC)no1	FBA Mtb inh active
